Test [1] addresses 2-isopropylmalate synthase 2, mitochondrial (UniProt Q12166). Briefly: cross-link between two proteins; cross-linking mass spectrometry.
Test [2] concerns the target 26S proteasome regulatory subunit 7 homolog (UniProt P33299). Described as above.
Test [3] addresses 26S proteasome regulatory subunit RPN9 (UniProt Q04062). The test is described as above.
Test [4] deals with 26S proteasome regulatory subunit RPN2 (UniProt P32565). The test is described as above.
Test [5] deals with 26S proteasome regulatory subunit RPN7 (UniProt Q06103). The test is described as above.
The target in test [6] is 26S proteasome regulatory subunit RPN8 (UniProt Q08723). The description is as above.
26S proteasome regulatory subunit RPN8, sequence (Q08723 whole entry): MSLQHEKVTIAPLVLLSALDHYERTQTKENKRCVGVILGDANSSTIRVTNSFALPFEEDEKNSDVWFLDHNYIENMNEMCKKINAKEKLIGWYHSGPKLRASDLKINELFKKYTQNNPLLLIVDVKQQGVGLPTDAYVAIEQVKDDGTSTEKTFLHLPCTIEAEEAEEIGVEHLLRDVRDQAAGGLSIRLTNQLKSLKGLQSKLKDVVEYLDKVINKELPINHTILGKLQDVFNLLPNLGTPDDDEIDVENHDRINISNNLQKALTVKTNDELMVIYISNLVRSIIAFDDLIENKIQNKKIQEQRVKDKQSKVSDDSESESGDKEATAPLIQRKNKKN
The target of test [7] is 26S proteasome subunit RPT4 (UniProt P53549). The description is as above.
26S proteasome subunit RPT4, sequence (P53549 whole entry): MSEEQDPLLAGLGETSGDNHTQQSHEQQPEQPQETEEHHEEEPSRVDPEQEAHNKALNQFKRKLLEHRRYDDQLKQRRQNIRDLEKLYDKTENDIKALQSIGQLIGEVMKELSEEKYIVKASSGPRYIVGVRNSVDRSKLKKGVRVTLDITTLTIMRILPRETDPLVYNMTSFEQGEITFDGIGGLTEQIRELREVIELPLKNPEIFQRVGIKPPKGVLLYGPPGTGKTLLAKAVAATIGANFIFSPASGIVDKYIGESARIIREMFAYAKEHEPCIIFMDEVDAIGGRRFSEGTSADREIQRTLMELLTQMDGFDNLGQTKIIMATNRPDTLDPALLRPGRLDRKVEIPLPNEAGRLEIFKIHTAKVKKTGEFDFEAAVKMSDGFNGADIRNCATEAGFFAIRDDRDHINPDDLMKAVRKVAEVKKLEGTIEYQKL
The target of test [8] is ATP synthase subunit 4, mitochondrial (UniProt P05626). The test is described as above.
In test [9] the target is ATP synthase subunit 5, mitochondrial (UniProt P09457). The description is as above.
Test [10] has as its target ATP synthase subunit H, mitochondrial (UniProt Q12349). The test is described as above.
Test [11] addresses ATP synthase subunit d, mitochondrial (UniProt P30902). The description is as above.
Test [12] deals with ATP synthase subunit K, mitochondrial (UniProt P81451). Described as above.
For test [13], the target named is ATP synthase subunit f, mitochondrial (UniProt Q06405). The description is as above.
In test [14] the target is ATP synthase subunit gamma, mitochondrial (UniProt P38077). Described as above.
For test [15], the target named is ATP-dependent RNA helicase DBP10 (UniProt Q12389). Described as above.
The target of test [16] is ATP-dependent RNA helicase HAS1 (UniProt Q03532). Described as above.
ATP-dependent RNA helicase HAS1, sequence (Q03532 whole entry): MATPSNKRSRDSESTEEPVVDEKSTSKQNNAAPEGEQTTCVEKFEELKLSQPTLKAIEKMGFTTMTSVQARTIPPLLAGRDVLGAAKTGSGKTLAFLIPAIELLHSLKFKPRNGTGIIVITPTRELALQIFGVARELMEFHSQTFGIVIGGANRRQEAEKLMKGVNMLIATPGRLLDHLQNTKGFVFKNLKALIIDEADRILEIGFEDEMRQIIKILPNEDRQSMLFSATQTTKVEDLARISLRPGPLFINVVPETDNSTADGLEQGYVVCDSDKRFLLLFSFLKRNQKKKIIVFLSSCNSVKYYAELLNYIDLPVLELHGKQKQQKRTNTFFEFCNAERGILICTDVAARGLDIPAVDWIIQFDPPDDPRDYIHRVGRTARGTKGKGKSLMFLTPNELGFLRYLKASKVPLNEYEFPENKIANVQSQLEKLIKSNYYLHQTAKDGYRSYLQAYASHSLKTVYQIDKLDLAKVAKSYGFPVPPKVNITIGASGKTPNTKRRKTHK
In test [17] the target is Large ribosomal subunit protein eL22A (UniProt P05749). The description is as above.
Test [18] concerns the target Large ribosomal subunit protein uL3 (UniProt P14126). Described as above.
Test [19] concerns the target ATP-dependent molecular chaperone HSC82 (UniProt P15108). The test is described as follows: cross-link between two proteins; affinity purification or IP with mass spectrometry; cross-linking mass spectrometry.
In test [20] the target is Elongation factor 3A (UniProt P16521). The test is described as above.
Test [21] addresses Heat shock protein homolog SSE1 (UniProt P32589). The test is described as follows: cross-link between two proteins.
Test [22] addresses Heat shock protein homolog SSE2 (UniProt P32590). The test is described as follows: cross-link between two proteins; affinity purification or IP with mass spectrometry; cross-linking mass spectrometry.
Test [23] concerns the target Large ribosomal subunit protein eL21A (UniProt Q02753). The description is as above.
In test [24] the target is Large ribosomal subunit protein eL8B (UniProt P29453). Described as above.
The target in test [25] is Large ribosomal subunit protein uL24B (UniProt P53221). Described as above.
Test [26] deals with Signal transduction protein MDG1 (UniProt P53885). The test is described as above.
For test [27], the target named is Small ribosomal subunit protein eS1B (UniProt P23248). The test is described as above.
Test [28] addresses Small ribosomal subunit protein uS10 (UniProt P38701). The description is as above.
The target of test [29] is Small ribosomal subunit protein uS11B (UniProt P39516). The description is as above.
The target in test [30] is Heat shock protein STI1 (UniProt P15705). The description is as above.
Test [31] concerns the target Protein transport protein SSS1 (UniProt P35179). The description is as above.
Test [32] has as its target Large ribosomal subunit protein eL13B (UniProt P40212). Briefly: cross-link between two proteins; cross-linking mass spectrometry.
Test [33] concerns the target Casein kinase II subunit beta (UniProt P43639). The description is as above.
In test [34] the target is Casein kinase II subunit beta' (UniProt P38930). The description is as above.
Casein kinase II subunit beta', sequence (P38930 whole entry): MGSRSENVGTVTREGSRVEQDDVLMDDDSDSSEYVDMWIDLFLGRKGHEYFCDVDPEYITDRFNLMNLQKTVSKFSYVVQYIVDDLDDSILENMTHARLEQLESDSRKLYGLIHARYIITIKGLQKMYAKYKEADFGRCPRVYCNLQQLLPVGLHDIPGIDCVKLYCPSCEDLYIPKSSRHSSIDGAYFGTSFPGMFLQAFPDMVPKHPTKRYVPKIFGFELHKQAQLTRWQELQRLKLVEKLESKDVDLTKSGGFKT
For test [35], the target named is Cytochrome b-c1 complex subunit 10, mitochondrial (UniProt P37299). The test is described as above.
In test [36] the target is Cytochrome b-c1 complex subunit 2, mitochondrial (UniProt P07257). The test is described as above.
For test [37], the target named is Cytochrome c oxidase subunit 12, mitochondrial (UniProt Q01519). The test is described as above.
Test [38] addresses Cytochrome c oxidase subunit 5A, mitochondrial (UniProt P00424). The description is as above.
Test [39] concerns the target Cytochrome c oxidase subunit 6, mitochondrial (UniProt P00427). Described as above.
Test [40] has as its target DNA-directed RNA polymerase II subunit RPB11 (UniProt P38902). The description is as above.
Test [41] deals with DNA-directed RNA polymerases I, II, and III subunit RPABC5 (UniProt P22139). The test is described as above.
DNA-directed RNA polymerases I, II, and III subunit RPABC5, sequence (P22139 whole entry): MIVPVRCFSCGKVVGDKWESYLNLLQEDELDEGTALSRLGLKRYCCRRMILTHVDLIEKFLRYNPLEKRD
Test [42] has as its target FK506-binding protein 4 (UniProt Q06205). Described as above.
Test [43] deals with H/ACA ribonucleoprotein complex subunit NOP10 (UniProt Q6Q547). Briefly: cross-link between two proteins.
In test [44] the target is Heat shock protein homolog SSE1 (UniProt P32589). Briefly: cross-link between two proteins; cross-linking mass spectrometry.
Heat shock protein homolog SSE1, sequence (P32589 whole entry): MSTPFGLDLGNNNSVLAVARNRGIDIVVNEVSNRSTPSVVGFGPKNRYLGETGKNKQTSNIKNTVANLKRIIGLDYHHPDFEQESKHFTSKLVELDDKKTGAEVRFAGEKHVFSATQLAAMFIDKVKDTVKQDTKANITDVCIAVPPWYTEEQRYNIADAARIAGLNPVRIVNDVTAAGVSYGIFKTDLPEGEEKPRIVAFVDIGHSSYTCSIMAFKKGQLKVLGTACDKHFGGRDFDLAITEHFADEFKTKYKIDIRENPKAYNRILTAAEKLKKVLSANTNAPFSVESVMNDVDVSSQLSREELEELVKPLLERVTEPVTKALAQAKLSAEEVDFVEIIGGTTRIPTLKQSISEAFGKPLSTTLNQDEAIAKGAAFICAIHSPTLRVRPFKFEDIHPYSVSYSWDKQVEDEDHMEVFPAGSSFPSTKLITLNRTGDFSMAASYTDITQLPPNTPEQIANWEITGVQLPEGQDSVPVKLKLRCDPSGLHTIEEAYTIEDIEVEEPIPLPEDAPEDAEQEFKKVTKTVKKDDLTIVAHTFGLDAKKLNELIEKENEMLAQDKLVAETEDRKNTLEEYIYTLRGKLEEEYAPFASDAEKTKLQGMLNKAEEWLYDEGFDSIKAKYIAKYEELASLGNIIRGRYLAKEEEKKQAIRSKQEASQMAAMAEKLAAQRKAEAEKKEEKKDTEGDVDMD
Test [45] has as its target Heat shock protein homolog SSE2 (UniProt P32590). The description is as above.
Test [46] deals with Isocitrate dehydrogenase [NAD] subunit 1, mitochondrial (UniProt P28834). The test is described as above.
For test [47], the target named is Large ribosomal subunit protein eL30 (UniProt P14120). The test is described as above.
Large ribosomal subunit protein eL30, sequence (P14120 whole entry): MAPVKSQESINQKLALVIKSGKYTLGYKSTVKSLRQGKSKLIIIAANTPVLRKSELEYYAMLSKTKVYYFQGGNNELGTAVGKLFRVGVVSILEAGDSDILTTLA
Test [48] deals with Small ribosomal subunit protein eS7A (UniProt P26786). Briefly: cross-link between two proteins.
Test [49] concerns the target Large ribosomal subunit protein eL31A (UniProt P0C2H8). Briefly: cross-link between two proteins; cross-linking mass spectrometry.
Test [50] deals with Large ribosomal subunit protein eL32 (UniProt P38061). The description is as above.
Large ribosomal subunit protein eL32, sequence (P38061 whole entry): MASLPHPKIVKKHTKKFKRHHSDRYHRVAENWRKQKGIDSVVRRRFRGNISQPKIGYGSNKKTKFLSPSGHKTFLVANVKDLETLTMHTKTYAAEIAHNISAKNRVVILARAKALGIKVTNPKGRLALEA
The target in test [51] is Ribosome biogenesis protein ALB1 (UniProt P47019). The test is described as above.
Test [52] addresses Zuotin (UniProt P32527). The description is as above.

Ribosome-associated molecular chaperone SSB1, P11484, sequence (P11484 whole entry): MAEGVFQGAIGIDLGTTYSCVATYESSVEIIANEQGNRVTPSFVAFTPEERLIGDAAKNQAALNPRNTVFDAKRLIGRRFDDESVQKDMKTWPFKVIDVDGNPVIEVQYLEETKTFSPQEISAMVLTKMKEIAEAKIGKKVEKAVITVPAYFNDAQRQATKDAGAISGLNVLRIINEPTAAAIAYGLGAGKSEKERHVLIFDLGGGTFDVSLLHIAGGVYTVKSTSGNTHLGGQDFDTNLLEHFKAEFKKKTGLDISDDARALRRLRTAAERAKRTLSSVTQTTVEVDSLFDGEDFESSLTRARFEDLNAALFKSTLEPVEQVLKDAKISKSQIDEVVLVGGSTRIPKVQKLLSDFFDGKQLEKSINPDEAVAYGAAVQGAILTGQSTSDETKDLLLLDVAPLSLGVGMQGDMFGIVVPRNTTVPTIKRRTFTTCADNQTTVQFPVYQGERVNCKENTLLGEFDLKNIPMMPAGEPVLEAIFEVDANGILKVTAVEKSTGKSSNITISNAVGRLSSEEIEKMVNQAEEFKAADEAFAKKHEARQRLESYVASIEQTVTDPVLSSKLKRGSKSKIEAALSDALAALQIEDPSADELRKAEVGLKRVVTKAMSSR
Nucleolar protein 16, P40007, sequence (P40007 whole entry): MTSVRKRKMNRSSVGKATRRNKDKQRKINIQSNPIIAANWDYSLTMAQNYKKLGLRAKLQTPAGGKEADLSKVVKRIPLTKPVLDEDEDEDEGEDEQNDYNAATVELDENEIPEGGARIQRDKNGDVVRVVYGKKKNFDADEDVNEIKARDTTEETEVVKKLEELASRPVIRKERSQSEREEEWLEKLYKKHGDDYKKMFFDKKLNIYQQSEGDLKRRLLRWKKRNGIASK
Heat shock protein SSA1, P10591, sequence (P10591 whole entry): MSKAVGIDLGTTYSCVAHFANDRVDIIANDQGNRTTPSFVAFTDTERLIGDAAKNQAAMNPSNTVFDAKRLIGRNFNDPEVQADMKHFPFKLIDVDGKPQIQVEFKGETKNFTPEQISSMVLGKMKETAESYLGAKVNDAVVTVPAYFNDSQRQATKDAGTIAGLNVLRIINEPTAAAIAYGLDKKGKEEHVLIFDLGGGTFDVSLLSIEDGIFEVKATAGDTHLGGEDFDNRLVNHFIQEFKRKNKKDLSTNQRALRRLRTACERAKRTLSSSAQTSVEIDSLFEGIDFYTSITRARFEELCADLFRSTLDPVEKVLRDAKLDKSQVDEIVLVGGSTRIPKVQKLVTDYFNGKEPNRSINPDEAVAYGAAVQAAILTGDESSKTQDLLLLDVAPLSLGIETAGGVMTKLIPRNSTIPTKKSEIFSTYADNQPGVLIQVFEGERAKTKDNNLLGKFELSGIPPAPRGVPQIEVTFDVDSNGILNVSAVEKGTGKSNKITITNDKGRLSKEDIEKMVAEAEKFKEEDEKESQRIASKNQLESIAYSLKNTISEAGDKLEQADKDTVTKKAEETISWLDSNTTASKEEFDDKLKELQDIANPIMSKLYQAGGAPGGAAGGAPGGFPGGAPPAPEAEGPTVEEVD
Heat shock protein homolog SSE2, sequence (P32590 whole entry): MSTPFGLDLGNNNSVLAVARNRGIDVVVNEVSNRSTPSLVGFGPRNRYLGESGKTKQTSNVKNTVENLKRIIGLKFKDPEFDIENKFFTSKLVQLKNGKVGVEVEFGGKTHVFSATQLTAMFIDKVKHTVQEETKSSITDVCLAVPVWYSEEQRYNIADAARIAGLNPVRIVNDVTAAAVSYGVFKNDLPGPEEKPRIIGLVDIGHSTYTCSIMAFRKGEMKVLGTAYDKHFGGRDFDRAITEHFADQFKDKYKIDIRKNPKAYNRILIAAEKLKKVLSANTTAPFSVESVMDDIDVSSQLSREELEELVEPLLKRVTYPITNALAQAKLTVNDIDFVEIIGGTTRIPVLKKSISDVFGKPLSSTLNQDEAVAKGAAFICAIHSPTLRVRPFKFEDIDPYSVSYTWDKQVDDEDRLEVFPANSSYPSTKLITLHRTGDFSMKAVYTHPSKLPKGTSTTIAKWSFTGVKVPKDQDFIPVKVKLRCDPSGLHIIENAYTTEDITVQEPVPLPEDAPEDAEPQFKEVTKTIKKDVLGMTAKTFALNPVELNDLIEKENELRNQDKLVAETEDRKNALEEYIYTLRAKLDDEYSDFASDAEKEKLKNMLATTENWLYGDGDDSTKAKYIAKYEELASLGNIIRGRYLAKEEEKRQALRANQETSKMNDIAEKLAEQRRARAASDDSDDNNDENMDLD
ATP synthase subunit d, mitochondrial, sequence (P30902 whole entry): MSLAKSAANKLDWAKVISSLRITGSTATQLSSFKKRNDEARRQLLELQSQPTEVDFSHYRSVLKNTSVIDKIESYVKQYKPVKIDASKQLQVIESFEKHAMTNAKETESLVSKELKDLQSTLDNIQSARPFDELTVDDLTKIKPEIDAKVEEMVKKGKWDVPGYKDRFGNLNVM

Consider 2-isopropylmalate synthase, P06208, for which, in [1], the “listed as a hit” value is listed as “yes”.

Turning to “26S proteasome regulatory subunit 6A, P33297”, the “listed as a hit” value in test [2] and in [3] was “yes” throughout.

For “26S proteasome regulatory subunit RPN13, O13563”, the “listed as a hit” value in test [4] is on record as “yes”. “26S proteasome complex subunit SEM1, O94742”: the “listed as a hit” value in test [5] was “yes”. In the case of “Ubiquitin C-terminal hydrolase RPN11, P43588”, the “listed as a hit” value in test [6] and in test [7] was “yes” throughout. With “26S proteasome regulatory subunit RPN10, P38886”, the “listed as a hit” value in test [6] is “yes”. Regarding “26S proteasome regulatory subunit 6B homolog, P33298”, the “listed as a hit” value in [7] was “yes”. As for “ATP synthase subunit beta, mitochondrial, P00830”, the “listed as a hit” value in test [8] is reported as “yes”.

“ATP synthase subunit 4, mitochondrial, P05626”: the “listed as a hit” value in test [9], in [10] and in test [11] was “yes” in each case. Take “ATP synthase subunit e, mitochondrial, P81449”: the “listed as a hit” value in test [12] is reported as “yes”.

In the case of “ATP synthase subunit d, mitochondrial, P30902”, in [13], the “listed as a hit” value is reported as “yes”. Take “ATP synthase subunit epsilon, mitochondrial, P21306”: the “listed as a hit” value in test [14] is “yes”. For the substance “Ribosome biogenesis protein NSA2, P40078”, in [15], the “listed as a hit” value is recorded as “yes”. For “Proteasome-interacting protein CIC1, P38779”, the “listed as a hit” value in test [16] is reported as “yes”.

On to “Large ribosomal subunit protein eL24A, P04449”, for which the “listed as a hit” value in [17] and in [18] was “yes” in each case. Consider “ATP-dependent molecular chaperone HSP82, P02829”, for which the “listed as a hit” value in test [19] was “yes”. For the substance “Ribosome-associated molecular chaperone SSB1, P11484”, the “listed as a hit” value in test [20], in test [21], in [22], in [23], in test [24] and in test [25] was “yes” in each case. Moreover, the “listed as a hit” value in test [26], in test [27], in test [28] and in test [29] was “yes” throughout.

Take “ATP-dependent molecular chaperone HSC82, P15108”: the “listed as a hit” value in test [30] is reported as “yes”. In the case of Protein transport protein SEC61, P32915, the “listed as a hit” value in test [31] was “yes”.

Regarding Nucleolar protein 16, P40007, the “listed as a hit” value in test [16] and in test [32] was “yes” in each case. As to Casein kinase II subunit alpha, P15790, the “listed as a hit” value in test [33] is on record as “yes”. As to Casein kinase II subunit alpha', P19454, the “listed as a hit” value in test [34] is reported as “yes”. Take “Cytochrome b-c1 complex subunit 2, mitochondrial, P07257”: the “listed as a hit” value in [35] is recorded as “yes”. “Cytochrome b-c1 complex subunit 1, mitochondrial, P07256”: the “listed as a hit” value in test [36] is “yes”.

Take “Respiratory supercomplex factor 2, mitochondrial, P53721”: in test [37], the “listed as a hit” value is “yes”. Regarding “Cytochrome b-c1 complex subunit 6, mitochondrial, P00127”, in test [38], the “listed as a hit” value is given as “yes”.

On to “Cytochrome c oxidase subunit 5A, mitochondrial, P00424”, for which, in [39], the “listed as a hit” value is recorded as “yes”.

On to “DNA-directed RNA polymerase II subunit RPB3, P16370”, for which the “listed as a hit” value in [40] and in test [41] was “yes” in each case. In the case of “DNA-directed RNA polymerase II subunit RPB2, P08518”, the “listed as a hit” value in test [41] is recorded as “yes”. With “25S rRNA (cytosine(2870)-C(5))-methyltransferase, P40991”, the “listed as a hit” value in test [42] is recorded as “yes”. As to “H/ACA ribonucleoprotein complex subunit CBF5, P33322”, the “listed as a hit” value in test [43] is listed as “yes”. As for Heat shock protein SSA1, P10591, the “listed as a hit” value in [44] and in test [45] was “yes” each time. Regarding “Isocitrate dehydrogenase [NAD] subunit 2, mitochondrial, P28241”, the “listed as a hit” value in [46] was “yes”. Turning to “Small ribosomal subunit protein uS15, P05756”, the “listed as a hit” value in [47] and in test [48] was “yes” each time. As for “Large ribosomal subunit protein uL22A, P05740”, the “listed as a hit” value in test [49], in test [50], in [51] and in test [52] was “yes” throughout.
